Compound activity deposited in PubChem by several laboratories.
Hits are enriched below; roughly 3% of the tested compounds scored in any of these assays.
FadD28 binding – M. tuberculosis FadD28 bisubstrate binding inhibition; FadD28 bisubstrate probe binding, fluorescence polarization; AID 588549; 0.22% of 360,000 active; inhibition, % at 12.5 µM; in the data active means inhibition above about 8.5%, passing the limit was not always enough
Mtb FBA inh – inhibitors of M. tuberculosis fructose-bisphosphate aldolase. inhibition, % at 1 µM. purified M. tuberculosis FBA, fluorescence read-out. 2.3% of 360,000 active. AID 588726. P9WQA3; in the data active means inhibition above about 27%;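 further: 0% = vehicle and 100% = reference inhibitor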
Rv3671c inh – inhibits the M. tuberculosis serine protease Rv3671c. inhibition, % at 5.96 µM. 0.048% of 320,000 active; in the data active means inhibition above about 38%;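 further: extracellular domain of Rv3671c used as enzyme; 0% = enzyme with DMSO and 100% = no enzyme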
Target sequence (P9WHR9 whole entry, looked up, the tested form may be a part): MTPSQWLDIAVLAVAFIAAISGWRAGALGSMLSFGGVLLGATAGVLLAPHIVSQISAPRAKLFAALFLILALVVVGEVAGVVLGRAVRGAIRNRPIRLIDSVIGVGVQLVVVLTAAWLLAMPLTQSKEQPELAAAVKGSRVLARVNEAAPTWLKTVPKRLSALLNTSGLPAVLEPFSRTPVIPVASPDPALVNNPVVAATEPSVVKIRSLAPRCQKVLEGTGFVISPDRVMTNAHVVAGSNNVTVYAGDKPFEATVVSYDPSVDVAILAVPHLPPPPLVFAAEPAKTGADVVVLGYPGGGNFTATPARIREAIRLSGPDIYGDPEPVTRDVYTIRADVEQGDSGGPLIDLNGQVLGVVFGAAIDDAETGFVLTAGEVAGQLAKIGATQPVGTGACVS
BioA inh – inhibitors of Mycobacterium tuberculosis BioA enzyme. AID 602481. inhibition, % at 9.99 µM. purified M. tuberculosis BioA enzyme, plate reader. 0.096% of 360,000 active; in the data active means inhibition above about 40%
GDH-TPI inh – inhibits GDH-TPI coupling enzymes, artifact for Mtb FBA screen; GDH-TPI coupled enzyme counterscreen, NADH absorbance; inhibition, % at 4.8 µM; 1.2% of 360,000 active; AID 588335; in the data active means inhibition above about 30%;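 further: 0% = DMSO wells and 100% = wells lacking the enzyme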
* = called active by the depositor; ? = inconclusive; / = no result given; + = active, no number.

SMILES | FadD28 binding | Mtb FBA inh | Rv3671c inh | BioA inh | GDH-TPI inh
Cc1nc2ccccc2c(N)c1C(=O)/C=C/c1ccccc1 | 0 | 1 | -7 | -5 | 37*
COc1ccc(CCNC(=O)c2cc(C3CC3)nc3c2cnn3C(C)C)cc1OC | 0 | 5 | -8 | 5 | 8
O=C(O)CC(C(=O)O)N1C(=O)/C(=C/C=C/c2ccco2)SC1=S (stereo unspecified) | ? | -8 | 0 | -1 | 11
Cc1[nH]n(-c2ccccc2)c(=O)c1/C=N/NC(=O)c1ccc(O)cc1O | 0 | 16 | 15 | 2 | 36*
Cc1ccc(Cn2c(=N)c(C(=O)NCc3ccco3)cc3c(=O)n4ccccc4nc32)cc1 | -1 | 52* | 1 | 2 | 12
Cc1ccc2nc3c(cc(C(=O)NC4CCCC4)c(=N)n3CCCn3ccnc3)c(=O)n2c1 | / | / | 1 | / | /
COc1ccc(CC(=O)Oc2ccccc2C)cc1 | -1 | 1 | 12 | 1 | 4
O=C(O)c1[nH]c2ccccc2c1C(c1cc(Br)ccc1O)c1c(C(=O)O)[nH]c2ccccc12 | 35* | 5 | 16 | 1 | 21
CC(C)(C)c1ccc(C(=O)Nc2sc3c(c2C(=O)O)CCC3)cc1 | 14* | 14 | 1 | / | 22
COc1ccc2cc3cc(C(=O)NCCCN4CCOCC4)oc3nc2c1 | -4 | + | -7 | -1 | 33*
Cc1ccc(NC(=O)/C(C#N)=C/c2ccc(C)s2)c(C)c1 | 3 | 3 | -20 | -6 | 25
Cn1nc(-c2ccccc2)c2ncc(C(F)(F)F)cc21 | -1 | 28* | -6 | / | 6
C[C@H]1CN([C@@H](C)CO)C(=O)c2cc(C#Cc3ccccc3F)cnc2O[C@@H]1CN(C)C(=O)C1CCC1 | / | / | / | -2 | /
Cc1ccc(Cn2c(=N)c(C(=O)NC3CCCCC3)cc3c(=O)n4ccccc4nc32)cc1 | -4 | 24 | 0 | -3 | -3
Cc1ccc2c(C)c3ccc4ccccc4c3c[n+]2c1 | -4 | + | / | / | 11
CSc1ncccc1C(=O)OC(C)C(=O)Nc1ccc2c(c1)OCCO2 (stereo unspecified) | -2 | 0 | / | 0 | 7
Cc1csc(NC(=O)CSc2nc3[nH]c(=O)cc(O)c3s2)n1 | -5 | 9 | / | -1 | 32*
CCOC(=O)C(NC(=O)c1ccccc1)=C1C=C(C)OC(C)=C1 | 0 | -3 | 4 | 0 | 42*
Nc1nc(N)c2[nH]c(-c3ccccc3)nc2n1 | -3 | + | / | 5 | 11
CCC(N=c1cc(-c2ccc(OC)cc2)oc2ccc(C)cc12)C(=O)O (stereo unspecified) | 0 | + | 6 | / | 31*
CS(=O)(=O)Nc1ccc2c(c1)[C@H]1C[C@H](CC(=O)NCCc3ccccc3)O[C@H](CO)[C@H]1O2 | / | / | / | 0 | /
O=C1CCCC2=C1C(c1ccc3c(c1)OCO3)c1c([nH]n(-c3ccccc3)c1=O)N2 (stereo unspecified) | 1 | -4 | -7 | -1 | 37*
CCOc1cc(S(=O)(=O)N2CC=C(c3ccc(F)cc3)CC2)c(OCC)cc1-n1cnnn1 | 1 | 2 | 6 | 0 | -6
CNC[C@H]1OCCCC[C@@H](C)Oc2ccc(NC(=O)c3ccncc3)cc2C(=O)N([C@@H](C)CO)C[C@@H]1C | / | / | / | -7 | /
Cc1ccc(C(=O)N/N=C\c2ccc[nH]2)cn1 | -1 | -1 | -6 | -1 | 47*
SMILES | FadD28 binding | Mtb FBA inh | Rv3671c inh | BioA inh | GDH-TPI inh
N=c1c(C(=O)NC2CCCC2)cc2c(=O)n3ccccc3nc2n1CCN1CCOCC1 | -2 | 176* | 7 | -1 | 12
Cn1cnnc1Sc1ccc(/C=C/C(=O)c2ccc(O)cc2)cc1[N+](=O)[O-] | -1 | -3 | 7 | -1 | 37*
COCCCNc1nc(N)c([N+](=O)[O-])c(NCc2ccccc2)n1 | -3 | -4 | -10 | 0 | 15
Nc1ccc(-c2nc3ccc(N)cc3o2)cc1 | 0 | + | 10 | 0 | 46*
CC(=O)Nc1ccc(C=NNc2ccc([N+](=O)[O-])cc2S(=O)(=O)Nc2ccccc2C(=O)O)cc1 | -10 | 0 | -6 | 3 | 10
O=C(Cc1ccccc1)N1C[C@@H]2[C@H](c3ccccc31)[C@H](CO)N2C(=O)C1CCCCC1 | / | / | / | 2 | /
O=c1cc(-c2ccccc2)oc2ccc(Br)cc12 | -1 | 4 | -2 | 1 | 10
